Compound activity deposited in PubChem by National Center for Advancing Translational Sciences (NCATS).
uPA generation = cell surface uPA generation inhibition | cell surface uPA generation assay, qHTS | Potency, µM (series often up to 38.3 µM), for inactives: top-dose activity change, negative = inhibition, usual class: inhibitors | 330,000 compounds, 0.31% hits | AID 540303; active = well fitted inhibition curve with a large enough effect; inconclusive = small, poorly fitted or top-dose-only effect; inactive = no such curve, though single readings can be large or run the other way; tested in mouse RAW 264.7 cells; also: potency is read from the fitted curve at half-maximal effect; nearly all actives have a fitted effect of over 55% in size
HT1080 IDH1KD tx = HT-1080 IDH1 knockdown cell toxicity (counter line); HT-1080 IDH1 knockdown viability, ATP luminescence, 48 h; Potency, µM (top dose mostly 46.1 µM), for the others: top-dose activity, negative = toxicity, most hits filed as cytotoxic; 360,000 compounds, 2% hits; AID 686971;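 also: potency is read from the fitted curve at half-maximal effect; 0% = DMSO wells and -100% = cell-free medium wells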
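HT-1080-IDH1KD cells (IDH1 knocked down), 750/well in RPMI with 5% FBS, treated with compound 48 h at 37 degrees C. Viability by CellTiter-Glo luminescence, normalised to DMSO and no-cell wells; concentration-response curves classed.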
IL1B secr inh = inflammasome signaling inhibition, IL-1 beta readout; activity change, % at 57.5 µM; THP-1 LPS/ATP IL-1B secretion, AlphaLISA, 16 h; hits give low values; 360,000 compounds, 4.7% hits; in the data active = activity change below about -50%; inconclusive = mostly about -30% to -49%
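Secreted IL-1B measured by AlphaLISA bead assay after 16 h compound exposure of THP-1 cells; compounds (final up to 57.5 uM) added 1 h before LPS (250 ng/mL) and ATP (1.25 mM) stimulation; lower signal means less secretion.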
DT40 TDP1 no CPT = qHTS for Inhibitors of human tyrosyl-DNA phosphodiesterase 1 (TDP1): qHTS in cells in absence of CPT | 420,000 compounds, 15% hits | DT40 Tdp1-/- hTDP1 cells, no CPT, ATP luminescence, 48 h | Potency, µM (titrated, usually from 46.2 µM), inactives show top-dose activity change, negative = growth inhibition, usual class: inhibitors; also: potency is read from the fitted curve at half-maximal effect; nearly all actives have a fitted effect of over 55% in size
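No-CPT arm: Tdp1-/-;hTDP1 DT40 cells (400/well) plus compounds, incubated ≥48 hr at 37 °C. Readout CellTiter-Glo luminescence.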
TDP1 cell CPT = DT40-hTDP1 cell growth loss with CPT | chicken DT40 Tdp1-/-;hTDP1 cells + 20 nM CPT, ATP luminescence, 48 h | Potency, µM (doses to about 46.2 µM), inactives show at the top dose activity change, negative = growth inhibition, most hits filed as inhibitors | 420,000 compounds, 12% hits; also: potency is read from the fitted curve at half-maximal effect; nearly all actives have a fitted effect of over 55% in size
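Cell growth measured by CellTiter-Glo luminescence after a minimum 48 h, 37 C compound exposure with 20 nM CPT in Tdp1-knockout DT40 cells stably expressing hTDP1, seeded 400/well; qHTS titration format.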
HT1080-NT tox = kills 2HG-producing HT-1080-NT fibrosarcoma cells. HT-1080-NT fibrosarcoma viability, CellTiter-Glo ATP luminescence, 48 h. Potency, µM (doses to about 46.1 µM), without a hit: at the top dose activity, negative = less viability, hits mostly cytotoxic. 360,000 compounds, 1.6% hits;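 also: NT is the 2HG producing partner of a matched IDH1 knockdown line; potency is read from the fitted curve at half-maximal effect; 0% = DMSO-treated cells and -100% = media-only wells without cells; nearly all actives have a fitted effect of over 55% in size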
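Luminescent CellTiter-Glo readout after 48 hours of compound exposure at 37 degrees C defined viability of HT-1080-NT cells. Activity was normalized to DMSO wells and cell-free media wells; concentration-response curves were fitted and assigned curve classes.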
Numbers without * were called inactive; ? = inconclusive; nt = not tested or not shown; [ ] = remark or other dose. An excerpt weighted towards active compounds, which were near 19% of everything screened. Unless noted, calls follow the shape of the dose curve; as a rule, active = well fitted curve in the direction sought with a large enough effect; inconclusive = small, poorly fitted or top-dose-only effect, or another doubt; inactive = no such curve, though single readings can be large; an effect the other way counts as inactive or inconclusive. Unless noted, % is scaled to controls: 0 for no effect and ±100 for the full control effect.

SMILES	uPA generation	HT1080 IDH1KD tx	IL1B secr inh	DT40 TDP1 no CPT	TDP1 cell CPT	HT1080-NT tox
COC(=O)[C@]1(C)N[C@H](CN(C)S(=O)(=O)c2ccccc2)[C@@H]2C(=O)N(Cc3ccccc3)C(=O)[C@@H]21	-3%	12%	-14	8%	11%	11%
O=C(CN1C=NS(=O)(=O)c2ccc(C(F)(F)F)cc21)Nc1cccc(C(F)(F)F)c1	nt	nt	nt	5%	-8%	nt
C[C@@H]1CC=C[C@H]2[C@H]1C(=O)N(Cc1ccccc1)[C@H]2c1ccc(-c2ccc(N(C)C)cc2)cc1F	7%	?	0	12µM*	21µM*	?
COc1cc(Cl)c(NC(=O)c2cc3ccccn3n2)c(OC)c1	nt	nt	nt	21µM*	16µM*	nt
CC(c1cccs1)N(C(=O)Nc1ccccc1)C1CCCCC1 (centres undefined)	nt	15%	1	14µM*	16µM*	15%
CC[C@]12C(=O)N(C)C[C@H]([C@@H]3C(=O)N(Cc4ccccc4)C(=O)[C@@H]31)N2C(=O)c1ccc(F)cc1	3%	13%	23	-7%	-2%	12%
O=c1c(S(=O)(=O)c2ccccc2)cn(Cc2ccccc2)c2cc(N3CCCC3)c(F)cc12	nt	nt	nt	0%	-5%	nt
O=C(Nc1ccc2c(c1)OCO2)c1csc([C@H]2C[C@H](O)[C@@H](CO)O2)n1	nt	-2%	-9	-13%	-6%	22%
Cc1ccc(C(=O)COC(=O)c2cc(=O)[nH]c3ccccc23)cc1C	-2%	7%	26	-24%	-3%	2%
Clc1ccc(COc2cccc(CNCc3ccncc3)c2)cc1	-3%	-27%	-15	18µM*	?	-14%
O=C(Cc1ccc(N2CCNC2=O)cc1)N1CCCC(Nc2ccc(F)c(F)c2)C1 (centres undefined)	-16%	2.9µM*	63	3.7µM*	2.3µM*	3.3µM*
CCCn1ccc2c(OCC(=O)Nc3ccc(F)cc3F)cccc2c1=O	nt	nt	nt	?	16µM*	nt
CCOC(=O)C1CCN(C(=O)c2oc3ccc(S(=O)(=O)N4CC(C)CC(C)C4)cc3c2C)CC1 (centres undefined)	-3%	-5%	-15	16µM*	18µM*	-9%
O=C(COc1ccccc1F)Nc1nnc(SCc2cc(=O)n3ccccc3n2)s1	nt	nt	nt	-3%	1%	nt
Cc1ccc(OCC(=O)Nc2nnc(S(=O)(=O)N3c4ccccc4CC3C)s2)cc1 (centres undefined)	nt	nt	nt	-45%	?	nt
COc1ccccc1C(=O)NCc1ccco1	2%	5%	-23	1%	1%	-1%
CCOC(=O)Cc1csc(/N=C/c2c(O)n(-c3ccccc3C(F)(F)F)c(=O)c3ccccc23)n1	-26%	-12%	32	?	21µM*	-2%
COc1cccc(C#Cc2c(C=O)n(C)c3ccccc23)c1	14%	?	35	16µM*	16µM*	-19%
COC(=O)N1CCC2(CC1)CN(c1cccc(-c3ccccc3)c1)C2	nt	nt	nt	18µM*	-30%	nt
Cc1ccc2oc(=O)c3cnn(CC(=O)Nc4cccc(C(F)(F)F)c4)c3c2c1	nt	nt	nt	-8%	3%	nt
CCCS(=O)(=O)NCc1c(C)ncc2c1CCN(C(=O)/C=C/c1cccc(Cl)c1)C2	nt	nt	nt	-20%	5%[9.04 µM]	nt
N#Cc1ccc(CN2CC[C@@]3(CCCN(C(=O)c4cnccn4)C3)C2)cc1	nt	nt	nt	-5%	1%	nt
Cn1c2ccccc2c(=O)c2ccc(C#CC3(O)CCCCC3)cc21	?	?	-54*	10µM*	13µM*	?
COc1cccc(OC)c1C(=O)OCC(=O)N1CCC(Cc2ccccc2)CC1	4%	10%	12	-6%	-4%	3%
CC(=O)c1ccc(OCC(=O)NC(=O)NC2CCCCC2)cc1	-3%	-2%	32	16µM*	23µM*	-10%
SMILES	uPA generation	HT1080 IDH1KD tx	IL1B secr inh	DT40 TDP1 no CPT	TDP1 cell CPT	HT1080-NT tox
N[C@H](CC(=O)O)C(=O)O	nt	nt	nt	?	-28%	nt
COc1cc(NC(=O)CNC(=O)Cn2c(C)cc3ccccc3c2=O)cc(OC)c1OC	-3%	-9%	42	15µM*	13µM*	1%
CCCC(=O)N1CCC1(C)C(=O)Nc1ccc(OC(F)F)cc1 (centres undefined)	nt	1%	0	-24%	-1%	11%
N#Cc1ccsc1NC(=O)CN1CCN(c2ccc(O)cc2)CC1	-9%	-6%	0	10µM*	?	?
Cc1c(NC(=O)c2cccc(NC(=O)COc3ccc(C#N)cc3)c2)c(=O)n(-c2ccccc2)n1C	-2%	5%	-5	-47%	-9%	0%
Cc1cnc(C(=O)Nc2cccc(-c3nnc4n3CCCCC4)c2)cn1	3%	18%	-6	0%	-28%	13%
CCCS(=O)(=O)N1CCN(Cc2ccc(OCc3ccccc3)c(OC)c2)CC1	1%	-28%	-73*	?	?	-8%
COc1cccc(CNC(=O)[C@@H]2CCCN2C(=O)[C@@H]2CCCN2S(=O)(=O)c2ccc(OC)c(C)c2)c1	nt	5%	57	?	?	4%
CC(C)c1cc(C(C)C)c(S(=O)(=O)N2c3ccccc3[C@@]3(Br)C[C@H]4C(=O)N[C@@H](Cc5ccccc5)C(=O)N4[C@@H]23)c(C(C)C)c1	4%	-30%	-18	12µM*	12µM*	-15%
Cc1ccc(CSc2nc3cccnc3n2Cc2ccc(C(=O)NCCc3cccs3)cc2)cc1	nt	nt	nt	18µM*	18µM*	nt
CCOCCn1c(CN2CCN(C)CC2)nc2c1c(=O)n(C)c(=O)n2C	0%	-1%	-21	2%	-6%	-2%
O=C(NCc1ccccc1)C(c1ccc(C(F)(F)F)cc1)N1CCN(CCN2CCOCC2)CC1 (centres undefined)	nt	-3%	-5	-28%	-9%	-12%
COC(=O)c1ccc(CSc2ncnc3c2sc2nc(N4CCOCC4)c4c(c23)CCCC4)o1	5%	0%	-12	18µM*	?	6%
COc1cc2c(cc1OC)C(CNC(=O)C=Cc1ccccc1)C2 (centres undefined)	nt	1%	42	?	-21%	1%
